Results from ChEMBL document CHEMBL4513216, “Probing the Open Global Health Chemical Diversity Library for Multistage-Active Starting Points for Next-Generation Antimalarials” (ACS Infect Dis, 2020).
Hit rate of the full screen: of about 69,000 compounds, about 8,600 (12%) showed an effect of 50% or more. This is one part of a sample in which strong results are shown more often than they occur.

The compounds below were run on Plasmodium berghei (assay: Screen against P. berghei liver stage (PbLuc), transformed with Luciferase, at 10uM). Conditions: tested at 10 uM.
Format: functional, HepG2

Structure (SMILES)	INHIBITION [%]
CC(C)[C@@H](C)NC1CCN(c2ccc(-n3ccnc3)cc2)CC1	16.6
O=C(NC1CCCC1)[C@H]1CC[C@@H]2[C@@H](CCN2c2ncc(F)cn2)O1	-9.54
CCN1CCN(c2ccc(CNC(=O)c3ccc(Cl)o3)cn2)CC1	57.2
Cc1ccccc1OCC1CCCN(c2cc(N)nc(N)n2)C1 (stereo unspecified)	73.8
N#CCCN(Cc1ccccn1)Cn1cc(Cl)cn1	46.4
NC(=O)C1(CCCc2ccccn2)CCCN(CCO)C1 (stereo unspecified)	30.8
CC1=Nc2c(c(=O)[nH]n2C(C)C)C(c2ccsc2)S1 (stereo unspecified)	30
CC(NC(=O)NCCCn1cncn1)c1ccccc1F (stereo unspecified)	11.9
CC(=O)N(Cc1ncc(C)o1)C1CCN(CCc2cnn(C)c2)C1 (stereo unspecified)	-36.1
NC(=O)CN1CCC(Nc2ccnc3ccc(Cl)cc23)CC1	15.1
O=C1[C@@H]2CN(c3ncnc4[nH]ccc34)C[C@]2(C(=O)O)CN1CC1CC1	36.6
COCc1cc(O)nc(C2CCCN(Cc3ccc(F)cc3)C2)n1 (stereo unspecified)	39.7
COC(=O)CN1Cc2cc3c(cc2NCCC1=O)OCO3	41.1
CCCN1CCCN(C(=O)Nc2ccc3c(c2)OCO3)CC1	-42.1
Cc1ccc(-n2cc(CN3CCN(C)[C@@H]4CS(=O)(=O)C[C@@H]43)cn2)cc1	29.1
COc1ccc(C(=O)N2CCOC3(CNCCOC3)C2)c(OC)n1 (stereo unspecified)	53.6
CN(C)c1ncc(C(=O)N2C[C@H]3CC(Oc4ccccc4)C[C@H]3C2)cn1 (stereo partly specified)	2.35
CCC(=O)N1CCC(c2nc(N3CCOCC3)ncc2S(C)(=O)=O)CC1	36
O=C(NCc1ccon1)Nc1cc(F)ccc1N1CCCCC1	28.8
CC(C)N(CCNC(=O)c1ccc(S(=O)(=O)NC2CC2)cc1)C(C)C	19.2
CNc1ncc(-c2csc(NC(=O)C[C@H]3COCCN3)n2)cn1	24.8
Cc1cccc(CN2C[C@@H]3COC[C@]3(CNC(=O)C3CC3)C2)c1	35.8
COC(=O)CCC(=O)N1CCC2(CN(Cc3cccc(Cl)c3)C2)C1	57.9
c1cncc(N2CCOC3(CCCN(c4nncs4)C3)C2)c1 (stereo unspecified)	26.3
O=C(NCCC1CN(C2CCCC2)CCO1)c1cc(=O)[nH]c(=O)[nH]1 (stereo unspecified)	51.5
CC(=O)Nc1cccc(C(=O)N2CCc3c(nc(N(C)C)[nH]c3=O)C2)c1	41.5
